The values that follow come from PubChem BioAssay (NCI).

Some test systems named below: EKVX NSCLC; SN12C renal; UO-31 renal; TK-10 renal; ACHN renal; CAKI-1 renal; CCRF-CEM leukemia; MOLT-4 leukemia; SR leukemia.
Common to all, as to test: NCI-60 one-dose screen, 48 h (100 = growth as untreated, 0 = no growth, -100 = all killed)
Common to all, as to conditions: 10 µM unless noted

Structures are written as SMILES. Compounds without any hit were thinned out: in the full panel of roughly 83,000, 20% have a hit.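 Percent growth is the endpoint: 0 to 100 indicates growth inhibition (40 means 60% inhibition), 0 means no net growth, and negative values indicate cell death.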 A number with no mark means an inactive call. The source made the active and inactive calls. How the source made its calls: active means growth percent below 10; inactive means the rest.

As for `CC(C)[O-].CC(C)[O-].CN(CCN(C)Cc1cc(F)cc(F)c1[O-])Cc1cc(F)cc(F)c1[O-].[Ti+4]`, the growth was -8.9% (active) in the test with EKVX NSCLC; 19.7% with SN12C renal; -14.5% (active) in the test on UO-31 renal; -12.6% (active) in the test on TK-10 renal; 9.76% (active) with ACHN renal; -11.1% (active) with CAKI-1 renal. Further, the growth was 16.4% in the test on CCRF-CEM leukemia, 8.02% (active) in the test with MOLT-4 leukemia and 1.21% (active) with SR leukemia.

For `COc1ccc(/C=C/C(=O)Nc2cccnc2Nc2ccc(F)cc2)cc1`, the growth with EKVX NSCLC is 88.4%; in the test on SN12C renal, 89.3%; in the test with UO-31 renal, 95.4%; in the test on TK-10 renal, 113%; in the test with ACHN renal, 104%; with CAKI-1 renal, 86.5%. For the same compound, the growth was 112% in the test with CCRF-CEM leukemia, 80.1% in the test on MOLT-4 leukemia and 88.7% with SR leukemia.

As for `COc1ccc(C2=NN(C(=O)c3cc(OC)c(OC)c(OC)c3)C(c3ccc(C#N)cc3)C2)cc1OC` (centres undefined), the growth is 33.4% in the test on EKVX NSCLC; 53.5% in the test with SN12C renal; 18.2% with UO-31 renal; 31.9% in the test on TK-10 renal; 44.6% in the test with ACHN renal; 5.45% (active) in the test on CAKI-1 renal. Moreover, the growth was 29.9% in the test with CCRF-CEM leukemia, 49.5% in the test on MOLT-4 leukemia and 28.4% with SR leukemia.

`O=c1[nH]c(Cl)nc2c1cnn2-c1ccccc1`: the growth with EKVX NSCLC was 93.7%; in the test on SN12C renal, 97.4%; with UO-31 renal, 73.2%; with TK-10 renal it was 102%; in the test on ACHN renal it was 101%; with CAKI-1 renal it was 61.6%. For the same compound, the growth in the test on CCRF-CEM leukemia was 40.9%; with MOLT-4 leukemia, 47.6%; with SR leukemia, 32.1%.

Turning to `CC[N+](CC)(CCOCCOCC[N+](CC)(CC)Cc1ccc([N+](=O)[O-])cc1)Cc1ccc([N+](=O)[O-])cc1`, the growth with EKVX NSCLC is 101%; in the test on SN12C renal, 94.2%; with UO-31 renal, 68.5%; in the test on TK-10 renal, 95%; with ACHN renal, 102%; in the test with CAKI-1 renal, 93.7%. Further, the growth in the test on CCRF-CEM leukemia was 102%; with MOLT-4 leukemia, 84.8%; in the test on SR leukemia, 107%.

As for `COc1ccc(COC(C)=O)cc1`, the growth in the test with EKVX NSCLC was 113%; in the test on SN12C renal, 124%; with UO-31 renal it was 97.2%; in the test with TK-10 renal it was 126%; in the test on ACHN renal, 99.1%; in the test with CAKI-1 renal, 105%. Further, the growth in the test on CCRF-CEM leukemia is 86.4%; in the test on MOLT-4 leukemia, 107%; in the test on SR leukemia, 112%.

On to `Nc1nc(SCC2(CCl)COC2)c2[nH]cnc2n1`, for which the growth in the test with EKVX NSCLC is 107%; in the test with SN12C renal it was 100%; in the test on UO-31 renal, 75.9%; in the test on TK-10 renal it was 102%; in the test on ACHN renal, 95.7%; in the test with CAKI-1 renal it was 105%. For the same compound, the growth in the test on CCRF-CEM leukemia was 101%; with MOLT-4 leukemia it was 89%; with SR leukemia, 83.8%.

For the compound `CN(C)c1ccc(/C=C(\C#N)c2nc3ccccc3c(=O)[nH]2)cc1`, the growth in the test on EKVX NSCLC is 92%; with SN12C renal, 90.8%; in the test with UO-31 renal it was 35.7%; in the test with TK-10 renal, 101%; in the test with ACHN renal, 96.1%; with CAKI-1 renal, 98%. Further, the results for the growth in the test with CCRF-CEM leukemia, in the test with MOLT-4 leukemia and in the test with SR leukemia were 107%, 118% and 154%, respectively.

On to `Cc1cccc(Cl)c1NC(=O)c1ccc2nc(NC(=O)NC3CC(C)(C)NC(C)(C)C3)sc2c1`, for which the growth with EKVX NSCLC was 94.5%; in the test on SN12C renal it was 56.5%; in the test on UO-31 renal, 88.7%; with TK-10 renal it was 80.2%; in the test with ACHN renal it was 94.9%; in the test with CAKI-1 renal, 92%. The results for the growth in the test on CCRF-CEM leukemia, in the test with MOLT-4 leukemia and in the test on SR leukemia were 87.7%, 70% and 95.6%, respectively.

Turning to `C[n+]1ccc(Nc2ccc(NC(=O)c3ccc(Nc4cc[n+](C)c5ccc(N)cc45)cc3)cc2)cc1`, the growth is 93.9% with EKVX NSCLC; 88.4% in the test on SN12C renal; 75.7% with UO-31 renal; 108% in the test on TK-10 renal; 100% with ACHN renal; 94.5% in the test with CAKI-1 renal. Further, the growth in the test on CCRF-CEM leukemia was 98%; in the test on MOLT-4 leukemia, 97.5%; in the test on SR leukemia, 93.2%.

Regarding `CCC(CCC(C)C1CCC2C3CC=C4CC(O)CCC4(C)C3CCC12C)C(C)C` (centres undefined) (tested in a mixture with another compound), the growth in the test with EKVX NSCLC is 115%; in the test on SN12C renal, 84.4%; in the test on UO-31 renal, 93.6%; in the test with TK-10 renal, 139%; in the test on ACHN renal, 88%; with CAKI-1 renal it was 108%. For the same compound, the growth with CCRF-CEM leukemia was 60%; with MOLT-4 leukemia, 70.6%; in the test on SR leukemia, 101%.

As to `COc1ccc2nc(-c3ccc(-n4cncc4-c4ccc(OC)c(N)c4)cc3)sc2c1`, the growth in the test with EKVX NSCLC is 109%; in the test on SN12C renal it was 111%; in the test on UO-31 renal, 70.1%; in the test with TK-10 renal, 114%; in the test on ACHN renal, 103%; with CAKI-1 renal, 106%. Also, the figures for the growth in the test with CCRF-CEM leukemia, in the test with MOLT-4 leukemia and with SR leukemia were 95.6%, 66.3% and 69.3%, respectively.

Take `COc1cc(C(=O)/C=C/c2cccnc2Nc2ccccc2)cc(OC)c1OC`: the growth was -5.31% (active) with EKVX NSCLC; -92.6% (active) in the test with SN12C renal; -99.5% (active) with UO-31 renal; -13% (active) in the test with TK-10 renal; -99.2% (active) with ACHN renal; -22.6% (active) in the test on CAKI-1 renal. In addition, the results for the growth in the test on CCRF-CEM leukemia, in the test on MOLT-4 leukemia and in the test with SR leukemia were -16% (active), -1.45% (active) and 1.47% (active), respectively.

For `O=C1/C(=N/O)CCc2ccccc21`, the growth was 88.8% with EKVX NSCLC; 96.1% in the test with SN12C renal; 66.4% in the test with UO-31 renal; 151% in the test with TK-10 renal; 88.9% in the test with ACHN renal; 102% with CAKI-1 renal. Besides, the growth in the test on CCRF-CEM leukemia is 4.19% (active); in the test on SR leukemia, 113%.

For the compound `O=[N+]([O-])c1ccc2c(c1)S(=O)c1cc([N+](=O)[O-])ccc1N2`, the growth with EKVX NSCLC was 112%; in the test on SN12C renal, 101%; with UO-31 renal, 77.7%; with TK-10 renal, 110%; with ACHN renal, 96.7%; with CAKI-1 renal it was 98.8%. The growth was 98.9% in the test on CCRF-CEM leukemia, 93% in the test on MOLT-4 leukemia and 121% in the test on SR leukemia.
